Assay [1] deals with TRPC4 beta (transient receptor potential cation channel C4), mouse. Kind of assay: activators of mouse TRPC4 channel, confirmation, cell-based, Fluo4 calcium, HEK293 TRPC4beta/mu-opioid, duplicates, 10 µM (AID 2426;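 active means fluorescence ratio normalized to control raised more than 50% in primary screen plus both repeat runs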;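 on activation: percent rise of integrated ratio over buffer wells lacking compound which define 0%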). The conditions noted are these: Fluo4 calcium fluorescence, at 10 µM; active compounds read high.
Assay [2] relates to transient receptor potential cation channel C4 beta (TRPC4), mouse. Briefly: activators of mouse TRPC4 channel, confirmation, cell-based, second round, Fluo4, HEK293 TRPC4beta/mu-opioid, 1 µM (AID 2461;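 active means primary screen active and over 50% activation in each of two duplicate runs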;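 on activation: 0% = wells without test compound as baseline of integrated fluorescence ratio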). The conditions noted are these: Fluo4 calcium fluorescence, at 1 µM; active compounds read high.
Assay [3] has as its system TRPC4 (transient receptor potential cation channel C4 beta), mouse. Briefly: positive allosteric modulators of mouse TRPC4, confirmation, cell-based, second round, Fluo-4, HEK293 TRPC4beta/mu-opioid, 1 µM (AID 2554;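 active means primary screen hit whose fluorescence ratio, in both repeats, exceeds the weak agonist control mean by 3 SD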). The following applies: DAMGO EC20, Fluo-4 calcium flux, at 1 µM; active compounds read high. (Calcium assays in cells follow changes in intracellular calcium, usually with a dye or a luminescent sensor.)

For assay [4], the system named is TRPC4 beta (transient receptor potential cation channel C4), mouse. Briefly: positive allosteric modulators of mouse TRPC4, confirmation, cell-based, Fluo-4, HEK293 TRPC4beta/mu-opioid (AID 2555;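 active means primary screen hit whose calcium fluorescence ratio, in both repeats, exceeds the weak agonist control mean by 3 SD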). The conditions noted are these: DAMGO EC20, Fluo-4 calcium flux, at 10 µM; active compounds read high.
The target of assay [5] is Short transient receptor potential channel 4 (Mus musculus) (UniProt Q9QUQ5). Briefly: inhibitors of mouse TRPC4 channel, confirmation, cell-based, Fluo4, HEK293 TRPC4beta/mu-opioid (AID 2636;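 active means calcium signal cut by more than 3 SD below the full-agonist control yet still positive, in both repeats and the earlier primary screen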). The conditions noted are these: DAMGO, Fluo4 calcium flux, at 10 µM; active compounds read high.
The target is the same in assay [6]. Kind of assay: inhibitors of mouse TRPC4 channel, confirmation, cell-based, second round, Fluo4, HEK293 TRPC4beta/mu-opioid, 1 µM (AID 2637;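 active means calcium signal ratio cut to more than 3 SD under the fully stimulated control mean yet still positive, in both repeats and the primary screen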). The following applies: Fluo4 calcium flux, DAMGO, at 1 µM; active compounds read high.
Assay [7] shares this target. Briefly: TRPC4 positive allosteric modulators, dose response, cell-based, HEK293 TRPC4/mu-opioid, Fluo-4 calcium, EC20 DAMGO (AID 434941;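 active means earlier screen potentiator hit that boosts the TRPC4 ion channel at some dose, with a dose response; inactive means no potentiation, no dose response, or not a prior hit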;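 further: calcium entry triggered by an EC20 dose of DAMGO at the co-expressed mu-opioid receptor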).
Assay [8] shares this target. Briefly: mouse TRPC4 channel inhibitors, dose response, cell-based, HEK293 TRPC4/mu-opioid, Fluo-4 calcium (AID 434942;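 active means primary screen inhibitor hit that blocks the TRPC4 channel at some tested dose, yielding a dose curve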).
Assay [9] addresses Short transient receptor potential channel 6 (Mus musculus) (UniProt Q61143). Briefly: inhibition of mouse TRPC6 channel, confirmation, selectivity assay for TRPC4 inhibitor project, cell-based, HEK293, membrane potential dye, duplicate (AID 434948;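 active means active in primary screen and both duplicates, each dropping signal beyond three positive-control SD with fluorescence still positive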). The following applies: HEK293 TRPC6, membrane potential dye fluorescence, at 10 µM, stimulated with maximal-effect acetylcholine; active compounds read high.

The target is the same in assay [10]. Briefly: activation of mouse TRPC6 channel, confirmation, selectivity assay for TRPC4 activator project, cell-based, HEK293, membrane potential dye, duplicate (AID 434950).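 On activation: 0% = buffer only wells and 100% = acetylcholine maximal-effect wells.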 The following applies: HEK293 TRPC6, membrane potential fluorescence, at 10 µM; active compounds read high.
Assay [11] shares this target. Briefly: TRPC6 potentiation by TRPC4 potentiator hits, confirmation, selectivity assay for TRPC4 potentiator project, HEK293 cells, membrane potential dye, duplicate (AID 434952;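 active means compound raising the membrane signal above positive-control mean plus 3 SD in both repeats, and a primary screen hit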). The following applies: HEK293 TRPC6, membrane potential dye fluorescence, at 10 µM, maximal acetylcholine added after compound; active compounds read high.
Assay [12] deals with Short transient receptor potential channel 4 (Mus musculus) (UniProt Q9QUQ5). Kind of assay: calcium flux activators in TRPC4/5HT1a cells, counter-screen for TRPC4 activator project, cell-based, second counter screen, HEK293 TRPC4/5HT1a, Fluo-4 (AID 434977;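 active means calcium signal rise above buffer-control mean plus 5 SD in both duplicates, and also a hit in the primary screen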;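 on activation: plate controls were assay buffer for no effect and maximal serotonin response for full effect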). The conditions noted are these: Fluo-4 calcium flux, at 10 µM; active compounds read high.
Assay [13] is described as follows: calcium flux inhibitors in TRPC4/5HT1a cells, confirmation, counter-screen for TRPC4 inhibitor project, cell-based, second counter screen, HEK293 TRPC4/5HT1a, Fluo-4 (AID 434978;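 active means primary screen active whose calcium signal fell more than 3 SD beyond the full-serotonin control mean in both duplicate plates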;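 further: serotonin given first at submaximal then at maximal dose after compound preincubation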). The following applies: Fluo-4 calcium flux, at 10 µM, serotonin added to trigger calcium flux; active compounds read high.
In assay [14] the test system is TRPC4 (mouse), co-expressed with 5HT1a in HEK293. Kind of assay: calcium flux potentiators in TRPC4/5HT1a cells, confirmation, counter-screen for TRPC4 potentiator project, cell-based, second counter screen, HEK293 TRPC4/5HT1a, Fluo-4 (AID 434979;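 active means signal rise over 3 SD above mean of control wells given weak agonist, in both repeats and first screen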). The following applies: Fluo-4 calcium flux, at 10 µM, serotonin added at its EC20 dose; active compounds read high.
Assay [15] can be described thus: calcium flux activation in mu-opioid HEK293 cells, confirmation, counter-screen for TRPC4 activator project, cell-based, HEK293 mu-opioid receptor line (AID 449723;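 active means hit in primary screen, with calcium signal over 5 SD above buffer well mean in both duplicates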;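 further: counter screen cells carry the mu-opioid receptor alone and lack TRPC4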). The following applies: Fluo-4 calcium fluorescence, at 10 µM; active compounds read high.
Assay [16] in a line: calcium flux enhancement in mu-opioid HEK293 cells, confirmation, counter-screen for TRPC4 allosteric potentiator project, cell-based, HEK293 mu-opioid receptor line (AID 449724;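 active means calcium signal rise more than 3 SD above the low-dose agonist control mean, in both duplicate plates and the primary screen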;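 further: HEK293 cells carrying mu-opioid receptor only with no TRPC4 channel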). The following applies: Fluo-4 calcium flux, at 10 µM, compound added before EC20 DAMGO stimulus; active compounds read high.

For part of these data: Results with a measured potency or affinity are listed apart. Calls of active or inactive are those of the source.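 How the source made its calls, unless noted: active means membrane potential signal rise above negative control mean plus 3 SD in both duplicates, also active in the earlier TRPC4 screen; inactive means the rest.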

For 15 compounds, activation, outcome and potentiation results are on record in PubChem BioAssay.

Chain of Short transient receptor potential channel 4 (Mus musculus) (Q9QUQ5 whole entry, looked up): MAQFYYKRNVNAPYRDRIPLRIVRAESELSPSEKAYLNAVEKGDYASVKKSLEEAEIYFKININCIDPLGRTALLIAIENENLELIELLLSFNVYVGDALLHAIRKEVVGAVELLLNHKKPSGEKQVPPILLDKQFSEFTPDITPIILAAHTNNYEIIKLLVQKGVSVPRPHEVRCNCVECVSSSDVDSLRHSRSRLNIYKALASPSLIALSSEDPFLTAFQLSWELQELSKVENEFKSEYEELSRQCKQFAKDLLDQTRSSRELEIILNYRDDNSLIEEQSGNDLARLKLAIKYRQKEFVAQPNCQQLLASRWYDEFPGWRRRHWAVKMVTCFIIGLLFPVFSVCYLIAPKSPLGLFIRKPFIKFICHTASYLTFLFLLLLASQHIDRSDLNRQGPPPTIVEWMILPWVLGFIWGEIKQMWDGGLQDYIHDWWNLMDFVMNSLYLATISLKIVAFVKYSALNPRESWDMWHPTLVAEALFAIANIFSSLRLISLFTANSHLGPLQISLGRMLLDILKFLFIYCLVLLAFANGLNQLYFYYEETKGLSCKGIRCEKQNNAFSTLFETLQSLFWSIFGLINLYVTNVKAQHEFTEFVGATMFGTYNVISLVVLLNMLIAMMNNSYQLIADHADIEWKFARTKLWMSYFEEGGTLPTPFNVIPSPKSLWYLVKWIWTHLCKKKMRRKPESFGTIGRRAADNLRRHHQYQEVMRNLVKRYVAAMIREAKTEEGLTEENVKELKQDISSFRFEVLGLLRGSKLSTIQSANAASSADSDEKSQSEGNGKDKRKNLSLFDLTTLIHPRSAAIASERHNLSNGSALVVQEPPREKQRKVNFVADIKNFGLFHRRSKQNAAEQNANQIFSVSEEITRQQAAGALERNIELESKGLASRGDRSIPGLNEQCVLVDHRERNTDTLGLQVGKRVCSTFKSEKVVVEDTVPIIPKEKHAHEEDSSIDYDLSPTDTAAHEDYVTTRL
Chain of Short transient receptor potential channel 6 (Mus musculus) (Q61143 whole entry, looked up): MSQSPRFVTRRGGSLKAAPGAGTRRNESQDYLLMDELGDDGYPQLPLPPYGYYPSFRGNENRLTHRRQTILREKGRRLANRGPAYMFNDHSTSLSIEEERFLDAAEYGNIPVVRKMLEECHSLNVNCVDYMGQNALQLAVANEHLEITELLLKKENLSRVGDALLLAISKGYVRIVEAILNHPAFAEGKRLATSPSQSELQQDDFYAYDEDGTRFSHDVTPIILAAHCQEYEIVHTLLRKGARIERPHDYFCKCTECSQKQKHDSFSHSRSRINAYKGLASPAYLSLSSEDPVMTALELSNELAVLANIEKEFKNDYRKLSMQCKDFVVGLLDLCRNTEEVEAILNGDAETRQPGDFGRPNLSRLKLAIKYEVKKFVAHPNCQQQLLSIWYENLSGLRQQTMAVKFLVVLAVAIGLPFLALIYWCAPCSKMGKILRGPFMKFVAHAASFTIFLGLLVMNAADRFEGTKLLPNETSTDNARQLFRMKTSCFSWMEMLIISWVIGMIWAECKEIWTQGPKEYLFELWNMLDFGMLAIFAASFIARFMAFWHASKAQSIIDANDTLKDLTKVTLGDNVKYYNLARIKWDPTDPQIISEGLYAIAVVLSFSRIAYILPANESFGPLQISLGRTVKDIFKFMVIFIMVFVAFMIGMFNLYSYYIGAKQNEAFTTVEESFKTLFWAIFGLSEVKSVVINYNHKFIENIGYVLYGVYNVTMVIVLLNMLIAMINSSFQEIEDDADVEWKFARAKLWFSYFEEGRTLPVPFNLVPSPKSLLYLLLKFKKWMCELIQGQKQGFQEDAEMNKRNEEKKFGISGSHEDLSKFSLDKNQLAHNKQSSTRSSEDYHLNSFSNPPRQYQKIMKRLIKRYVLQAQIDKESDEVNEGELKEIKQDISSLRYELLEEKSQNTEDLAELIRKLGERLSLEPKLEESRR

Turning to `Cc1cccc(C)c1OCC(O)CN` (stereo not given), the activation is 90% (active) in assay [1], 30.5% (active) in [10] and 20.1% (active) in assay [12]. The outcome in [2], in [3], in [4], in assay [5], in assay [6] and in [7] was inactive. Moreover, the outcome in [8], in [9], in [11], in assay [13], in [14] and in [15] was inactive. Moreover, the outcome in assay [16] was inactive.
As for `CCCCN(C)CCCNC(=O)CN1N=C(c2ccc(Cl)cc2)CCC1=O`, the outcome in assay [1], in [2], in [3], in assay [4], in assay [5] and in [6] was inactive. The outcome in assay [7], in assay [8], in assay [9], in [11], in assay [13] and in assay [15] was inactive. In addition, the result in assay [16] was inactive. Moreover, the activation is 30% (active) in assay [10] and 16.6% (active) in assay [12]. Besides, the potentiation in assay [14] is 21.3% (active).
For `Fc1ccc(C2CCNCC2COc2ccc3c(c2)OCO3)cc1` (stereo not given), the activation is 202% (active) in assay [1], 26.8% (active) in assay [12] and 15.8% (active) in assay [15]. Further, the outcome in assay [2], in assay [3], in assay [4], in assay [5], in assay [6] and in [7] was inactive. Besides, the outcome in assay [8], in assay [9], in assay [10], in [11], in [13] and in assay [14] was inactive. Also, in assay [16], the outcome was inactive.
As for `CCN(CC)CCCOc1ccc(Cl)c(Cl)c1`, the result in [1], in assay [2], in assay [5], in assay [6], in [7] and in assay [8] was inactive. In addition, the compound was called inactive in [9], in assay [11], in assay [13], in assay [15] and in [16]. In addition, the potentiation in [3] is 31% (active); in assay [4] it was 33% (active); in assay [14], 21.3% (active). Also, the activation in [10] is 48% (active); in assay [12], 17.9% (active).
As to `Cc1cc(OCCCn2ccnc2)ccc1[N+](=O)[O-]`, the activation in assay [1] is 134% (active). Also, the result in assay [2], in assay [3], in [4], in assay [5], in assay [6] and in [7] was inactive. Further, the result in assay [8], in assay [9], in [10], in assay [11], in [12] and in [13] was inactive. Besides, the outcome in [15] and in assay [16] was inactive. The potentiation in [14] is 18.2% (active).
Turning to `COc1ccc(C(CNC(=O)c2cc(SC)ccc2Cl)N(C)C)cc1` (stereo not given), the activation in assay [1] is 103% (active); in assay [2], 77% (active); in assay [10] it was 65% (active). Also, the result in [3], in assay [4], in [5], in [6], in assay [7] and in assay [8] was inactive. In addition, the outcome in assay [9], in assay [11], in [12], in [13], in assay [14] and in assay [15] was inactive. In [16], the outcome was inactive.
For `CC(c1cccnc1)N(CCN(C)C)C(=O)Nc1ccc(Cl)c(Cl)c1` (stereo not given), the result in assay [1], in assay [2], in assay [3], in assay [4], in [5] and in [6] was inactive. Further, the outcome in assay [7], in assay [8], in assay [9], in assay [11], in assay [12] and in assay [13] was inactive. Moreover, the outcome in [14], in assay [15] and in assay [16] was inactive. For the same compound, the activation in assay [10] is 34% (active).
`COc1ccc(C(=O)NC(=S)NNC(=O)CCc2ccccc2)cc1`: the activation in assay [1] is 100% (active); in assay [10], 25% (active); in assay [12], 61.1% (active). Also, the outcome in [2], in assay [3], in assay [4], in assay [5], in assay [6] and in assay [7] was inactive. Besides, the outcome in [8], in [9], in assay [11], in assay [13], in [14] and in [15] was inactive. The outcome in assay [16] was inactive.
For the compound `CN(C)CCCN(C(=O)c1ccc(S(=O)(=O)N2CCOCC2)cc1)c1nc2ccc(F)cc2s1`, the activation in [1] was 104% (active). Moreover, the result in assay [2], in assay [3], in assay [4], in assay [5], in assay [6] and in assay [7] was inactive. The outcome in assay [8], in assay [9], in [10], in assay [11], in assay [12] and in assay [13] was inactive. Also, the outcome in assay [14], in assay [15] and in assay [16] was inactive.
Consider `Fc1ccc(-c2nnc(CN3CCN(c4ncc(C(F)(F)F)cc4Cl)CC3)o2)cc1`, for which the results for the activation in assay [1], in assay [10] and in [12] were 120% (active), 35.5% (active) and 23.8% (active), respectively. Further, the result in [2], in assay [3], in [4], in assay [5], in assay [6] and in assay [7] was inactive. The result in assay [8], in assay [9], in assay [11], in [13], in assay [14] and in [15] was inactive. Moreover, the outcome in [16] was inactive.
Take `O=C(NNC(=S)NC(=O)c1ccccc1Cl)c1cccc([N+](=O)[O-])c1`: the activation in assay [1] was 120% (active); in assay [10], 29% (active); in [12] it was 77.4% (active); in assay [15], 23% (active). The outcome in [2], in assay [3], in assay [4], in assay [5], in [6] and in assay [7] was inactive. For the same compound, the result in assay [8], in assay [9], in assay [11], in assay [13], in assay [14] and in assay [16] was inactive.
On to `CCCC(=O)N1CCc2cc(-c3nc(N)sc3C)ccc21`, for which the activation in assay [1] is 62% (active). Besides, the result in assay [2], in assay [3], in [4], in assay [5], in assay [6] and in [7] was inactive. Also, the result in [8], in [9], in assay [10], in assay [11], in [12] and in [13] was inactive. The result in [14], in assay [15] and in [16] was inactive.
Consider `CN(C)C(CNC(=O)c1cnc(Cl)c(Cl)c1)c1ccccc1` (stereo not given), for which the values for the activation in assay [1], in [2] and in assay [10] were 169% (active), 151% (active) and 30.5% (active), respectively. Besides, the result in assay [3], in assay [4], in assay [5], in assay [6], in assay [7] and in assay [8] was inactive. In addition, the compound was classed as inactive in [9], in assay [11], in assay [12], in [13], in assay [14] and in [15]. The result in assay [16] was inactive.
For the compound `Cc1sc2ncnc(NC3CCN(Cc4ccccc4)CC3)c2c1C`, the results for the activation in assay [1], in assay [2] and in assay [12] were 240% (active), 199% (active) and 145% (active), respectively. Also, the outcome in assay [3], in assay [4], in [5], in [6], in assay [7] and in [8] was inactive. Also, the compound was called inactive in assay [9], in [10], in assay [11], in [13], in assay [14] and in [15]. Also, the outcome in assay [16] was inactive.
For `Cc1ccc(C)c(-n2cc(CNCCc3cnccn3)c(-c3ccccc3)n2)c1`, the results for the activation in assay [1], in assay [2] and in assay [10] were 152% (active), 54% (active) and 40% (active), respectively. Besides, the result in assay [3], in assay [4], in [5], in assay [6], in [7] and in assay [8] was inactive. Moreover, the outcome in [9], in assay [11], in [12], in assay [13], in assay [14] and in assay [15] was inactive. The result in assay [16] was inactive.
